We go through two compounds from ChEMBL document CHEMBL1961873, “Compounds: GSK PKIS; Assays: Nanosyn kinase panel” (2012).

Assay [1] has as its target T1, Inhibitor of nuclear factor kappa-B kinase subunit epsilon (Homo sapiens) (UniProt Q14164).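 Further: reported values are averaged percent inhibition figures against human IKKε.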
T1 sequence (whole entry): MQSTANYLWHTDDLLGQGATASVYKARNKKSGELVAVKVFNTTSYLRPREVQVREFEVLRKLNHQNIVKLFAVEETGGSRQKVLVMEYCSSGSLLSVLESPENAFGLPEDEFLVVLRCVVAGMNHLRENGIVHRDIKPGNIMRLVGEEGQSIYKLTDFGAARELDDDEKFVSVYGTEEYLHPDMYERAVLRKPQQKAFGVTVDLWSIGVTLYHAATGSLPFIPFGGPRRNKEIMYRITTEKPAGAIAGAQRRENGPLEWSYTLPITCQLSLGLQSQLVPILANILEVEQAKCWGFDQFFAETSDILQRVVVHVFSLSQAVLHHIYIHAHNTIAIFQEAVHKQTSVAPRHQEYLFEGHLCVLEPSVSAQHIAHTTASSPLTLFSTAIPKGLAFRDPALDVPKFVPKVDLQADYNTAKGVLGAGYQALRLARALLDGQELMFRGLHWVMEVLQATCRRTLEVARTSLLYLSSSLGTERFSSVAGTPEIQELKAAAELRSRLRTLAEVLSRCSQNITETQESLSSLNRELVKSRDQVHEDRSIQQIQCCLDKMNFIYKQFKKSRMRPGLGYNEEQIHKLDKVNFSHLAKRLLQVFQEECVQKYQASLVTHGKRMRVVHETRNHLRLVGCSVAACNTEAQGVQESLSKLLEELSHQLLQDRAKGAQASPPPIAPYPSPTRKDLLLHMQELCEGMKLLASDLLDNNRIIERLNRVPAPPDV
Conditions: at 1 µM.

Assay [2] addresses T2, Serine/threonine-protein kinase Nek1 (Homo sapiens) (UniProt Q96PY6).
T2 sequence (whole entry): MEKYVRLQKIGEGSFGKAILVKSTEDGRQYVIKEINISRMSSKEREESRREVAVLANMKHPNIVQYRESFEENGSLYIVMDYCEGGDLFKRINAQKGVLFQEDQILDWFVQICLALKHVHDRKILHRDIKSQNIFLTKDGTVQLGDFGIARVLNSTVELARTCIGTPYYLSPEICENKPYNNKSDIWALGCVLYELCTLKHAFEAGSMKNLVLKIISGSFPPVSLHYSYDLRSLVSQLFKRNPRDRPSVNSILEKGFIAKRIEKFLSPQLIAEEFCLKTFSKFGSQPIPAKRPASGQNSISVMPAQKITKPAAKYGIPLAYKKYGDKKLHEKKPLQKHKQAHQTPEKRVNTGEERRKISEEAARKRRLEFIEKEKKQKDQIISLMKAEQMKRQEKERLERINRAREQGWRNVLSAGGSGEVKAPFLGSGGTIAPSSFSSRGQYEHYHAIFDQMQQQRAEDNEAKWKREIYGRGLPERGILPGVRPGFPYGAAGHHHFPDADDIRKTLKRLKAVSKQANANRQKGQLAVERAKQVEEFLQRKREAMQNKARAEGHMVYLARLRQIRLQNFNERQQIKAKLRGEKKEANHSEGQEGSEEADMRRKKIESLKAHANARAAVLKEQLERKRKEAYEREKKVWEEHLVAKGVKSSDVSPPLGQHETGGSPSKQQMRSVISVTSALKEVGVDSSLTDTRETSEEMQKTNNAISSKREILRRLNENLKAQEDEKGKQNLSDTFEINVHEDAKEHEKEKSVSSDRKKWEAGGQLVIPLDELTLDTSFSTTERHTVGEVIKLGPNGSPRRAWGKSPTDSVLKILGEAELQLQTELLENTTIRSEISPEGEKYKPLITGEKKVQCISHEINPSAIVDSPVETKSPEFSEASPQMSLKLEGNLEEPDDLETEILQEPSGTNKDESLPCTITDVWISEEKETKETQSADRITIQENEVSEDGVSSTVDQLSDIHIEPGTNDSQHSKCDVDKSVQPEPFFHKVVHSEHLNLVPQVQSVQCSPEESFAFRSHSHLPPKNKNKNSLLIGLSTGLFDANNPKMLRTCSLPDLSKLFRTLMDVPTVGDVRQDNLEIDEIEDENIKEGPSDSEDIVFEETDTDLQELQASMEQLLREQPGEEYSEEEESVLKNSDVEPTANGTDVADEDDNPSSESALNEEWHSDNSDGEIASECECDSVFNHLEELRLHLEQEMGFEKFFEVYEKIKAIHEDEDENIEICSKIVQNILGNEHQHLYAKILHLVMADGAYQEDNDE
Conditions: at 0.1 µM.

Assay [3] addresses T2, Serine/threonine-protein kinase Nek1 (Homo sapiens). Particulars: at 1 µM.
Assay [4] deals with T3, Serine/threonine-protein kinase Nek2 (Homo sapiens) (UniProt P51955).
T3 sequence (whole entry): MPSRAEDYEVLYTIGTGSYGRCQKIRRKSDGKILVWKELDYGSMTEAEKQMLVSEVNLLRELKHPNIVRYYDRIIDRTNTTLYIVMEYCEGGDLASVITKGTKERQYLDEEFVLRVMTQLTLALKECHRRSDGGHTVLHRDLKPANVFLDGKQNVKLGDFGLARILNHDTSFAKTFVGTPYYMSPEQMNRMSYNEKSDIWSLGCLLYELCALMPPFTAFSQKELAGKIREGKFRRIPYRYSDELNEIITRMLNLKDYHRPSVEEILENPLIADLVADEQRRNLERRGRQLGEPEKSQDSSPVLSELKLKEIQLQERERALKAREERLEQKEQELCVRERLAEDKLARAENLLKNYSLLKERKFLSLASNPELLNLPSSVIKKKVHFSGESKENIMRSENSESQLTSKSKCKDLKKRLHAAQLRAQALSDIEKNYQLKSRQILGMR
Particulars: at 0.1 µM.

Assay [5] concerns the target T3, Serine/threonine-protein kinase Nek2 (Homo sapiens). Particulars: at 1 µM.
The target in assay [6] is Serine/threonine-protein kinase Nek6 (Homo sapiens) (UniProt Q9HC98). Particulars: at 0.1 µM.
Sequence of Serine/threonine-protein kinase Nek6 (Homo sapiens) (Q9HC98 whole entry): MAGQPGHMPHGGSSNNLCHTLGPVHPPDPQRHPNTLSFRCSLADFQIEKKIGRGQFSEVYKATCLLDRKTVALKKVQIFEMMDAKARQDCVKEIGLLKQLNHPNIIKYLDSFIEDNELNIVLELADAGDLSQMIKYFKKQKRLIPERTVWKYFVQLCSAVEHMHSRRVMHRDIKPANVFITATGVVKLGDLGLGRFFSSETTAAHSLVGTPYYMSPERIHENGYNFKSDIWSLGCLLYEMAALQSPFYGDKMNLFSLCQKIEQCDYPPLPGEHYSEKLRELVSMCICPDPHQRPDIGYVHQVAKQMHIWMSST
The target is the same in assay [7]. Particulars: at 1 µM.
Assay [8] has as its target Serine/threonine-protein kinase Nek7 (Homo sapiens) (UniProt Q8TDX7). Particulars: at 0.1 µM.
Assay [9] has the same target. Conditions: at 1 µM.
Assay [10] addresses T4, Serine/threonine-protein kinase Nek9 (Homo sapiens) (UniProt Q8TD19).
T4 sequence (whole entry): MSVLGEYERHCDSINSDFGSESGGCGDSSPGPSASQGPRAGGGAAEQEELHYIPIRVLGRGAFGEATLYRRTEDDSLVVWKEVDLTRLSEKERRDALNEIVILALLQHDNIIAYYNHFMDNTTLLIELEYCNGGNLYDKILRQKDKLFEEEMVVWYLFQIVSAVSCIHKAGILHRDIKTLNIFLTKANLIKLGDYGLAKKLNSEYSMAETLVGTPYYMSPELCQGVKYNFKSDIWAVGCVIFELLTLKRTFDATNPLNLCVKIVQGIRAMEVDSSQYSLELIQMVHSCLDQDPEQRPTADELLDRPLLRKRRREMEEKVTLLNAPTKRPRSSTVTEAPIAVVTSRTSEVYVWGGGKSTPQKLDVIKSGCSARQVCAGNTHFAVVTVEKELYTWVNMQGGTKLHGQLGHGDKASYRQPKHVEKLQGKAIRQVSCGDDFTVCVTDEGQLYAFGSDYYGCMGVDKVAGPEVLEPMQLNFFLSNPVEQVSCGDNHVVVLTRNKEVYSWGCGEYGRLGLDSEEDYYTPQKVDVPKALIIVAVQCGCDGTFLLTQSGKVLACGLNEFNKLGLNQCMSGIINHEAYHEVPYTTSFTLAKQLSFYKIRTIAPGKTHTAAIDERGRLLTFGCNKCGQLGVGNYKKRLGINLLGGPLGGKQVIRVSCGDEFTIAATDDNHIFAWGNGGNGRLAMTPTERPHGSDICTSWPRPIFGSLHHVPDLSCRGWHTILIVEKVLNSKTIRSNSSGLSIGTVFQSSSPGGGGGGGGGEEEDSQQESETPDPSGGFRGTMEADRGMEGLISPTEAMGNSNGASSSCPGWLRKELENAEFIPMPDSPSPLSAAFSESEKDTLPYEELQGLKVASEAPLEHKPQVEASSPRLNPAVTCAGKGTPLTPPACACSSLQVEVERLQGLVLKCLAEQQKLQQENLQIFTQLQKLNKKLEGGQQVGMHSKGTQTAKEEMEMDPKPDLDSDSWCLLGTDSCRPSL
Particulars: at 0.1 µM.

Assay [11] addresses T4, Serine/threonine-protein kinase Nek9 (Homo sapiens). Conditions: at 1 µM.
The target in assay [12] is Serine/threonine-protein kinase PLK1 (Homo sapiens) (UniProt P53350). Particulars: at 0.1 µM.
Sequence of Serine/threonine-protein kinase PLK1 (Homo sapiens) (P53350 whole entry): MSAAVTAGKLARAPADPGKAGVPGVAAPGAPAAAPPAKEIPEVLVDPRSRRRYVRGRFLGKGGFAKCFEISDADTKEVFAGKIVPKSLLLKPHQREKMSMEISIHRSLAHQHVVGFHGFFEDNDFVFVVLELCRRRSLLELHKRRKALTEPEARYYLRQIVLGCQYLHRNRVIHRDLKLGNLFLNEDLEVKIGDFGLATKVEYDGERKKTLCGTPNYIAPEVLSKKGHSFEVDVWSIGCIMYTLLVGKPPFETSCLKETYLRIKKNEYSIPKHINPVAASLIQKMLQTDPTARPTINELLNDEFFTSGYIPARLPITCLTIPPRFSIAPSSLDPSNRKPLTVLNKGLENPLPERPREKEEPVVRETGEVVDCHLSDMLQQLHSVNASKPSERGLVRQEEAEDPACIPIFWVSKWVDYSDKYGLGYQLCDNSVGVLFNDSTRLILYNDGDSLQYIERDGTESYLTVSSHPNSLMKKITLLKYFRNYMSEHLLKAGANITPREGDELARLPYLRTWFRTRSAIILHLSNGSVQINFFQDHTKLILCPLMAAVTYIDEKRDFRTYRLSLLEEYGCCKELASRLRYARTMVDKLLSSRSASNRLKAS
Assay [13] has the same target. Particulars: at 1 µM.
The target of assay [14] is T5, Dual specificity protein kinase TTK (Homo sapiens) (UniProt P33981).
T5 sequence (whole entry): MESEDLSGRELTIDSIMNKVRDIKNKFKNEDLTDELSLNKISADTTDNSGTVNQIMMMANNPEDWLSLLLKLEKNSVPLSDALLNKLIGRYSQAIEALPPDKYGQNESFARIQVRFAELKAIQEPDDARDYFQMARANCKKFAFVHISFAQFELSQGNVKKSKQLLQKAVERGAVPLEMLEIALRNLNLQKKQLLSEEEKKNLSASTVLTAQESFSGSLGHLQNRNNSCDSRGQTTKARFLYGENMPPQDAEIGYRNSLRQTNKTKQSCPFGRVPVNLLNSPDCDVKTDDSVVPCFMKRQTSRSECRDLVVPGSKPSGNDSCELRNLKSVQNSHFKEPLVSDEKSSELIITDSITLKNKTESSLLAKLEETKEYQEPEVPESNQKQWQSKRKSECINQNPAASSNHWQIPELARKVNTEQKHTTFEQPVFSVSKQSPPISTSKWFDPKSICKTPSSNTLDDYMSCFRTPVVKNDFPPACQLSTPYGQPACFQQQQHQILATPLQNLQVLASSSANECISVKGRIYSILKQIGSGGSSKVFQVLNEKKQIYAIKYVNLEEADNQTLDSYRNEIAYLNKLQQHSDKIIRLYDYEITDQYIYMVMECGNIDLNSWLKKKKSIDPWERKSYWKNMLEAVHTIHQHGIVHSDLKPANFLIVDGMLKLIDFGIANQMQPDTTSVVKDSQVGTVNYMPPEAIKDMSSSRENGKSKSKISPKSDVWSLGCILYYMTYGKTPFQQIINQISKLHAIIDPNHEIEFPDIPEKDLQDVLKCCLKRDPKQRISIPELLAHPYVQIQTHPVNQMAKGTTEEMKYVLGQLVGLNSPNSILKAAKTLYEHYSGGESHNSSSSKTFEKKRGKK
Conditions: at 0.1 µM.

For assay [15], the system named is T6, Receptor-type tyrosine-protein kinase FLT3 (Homo sapiens), P36888 [D835Y].
T6 sequence (whole entry): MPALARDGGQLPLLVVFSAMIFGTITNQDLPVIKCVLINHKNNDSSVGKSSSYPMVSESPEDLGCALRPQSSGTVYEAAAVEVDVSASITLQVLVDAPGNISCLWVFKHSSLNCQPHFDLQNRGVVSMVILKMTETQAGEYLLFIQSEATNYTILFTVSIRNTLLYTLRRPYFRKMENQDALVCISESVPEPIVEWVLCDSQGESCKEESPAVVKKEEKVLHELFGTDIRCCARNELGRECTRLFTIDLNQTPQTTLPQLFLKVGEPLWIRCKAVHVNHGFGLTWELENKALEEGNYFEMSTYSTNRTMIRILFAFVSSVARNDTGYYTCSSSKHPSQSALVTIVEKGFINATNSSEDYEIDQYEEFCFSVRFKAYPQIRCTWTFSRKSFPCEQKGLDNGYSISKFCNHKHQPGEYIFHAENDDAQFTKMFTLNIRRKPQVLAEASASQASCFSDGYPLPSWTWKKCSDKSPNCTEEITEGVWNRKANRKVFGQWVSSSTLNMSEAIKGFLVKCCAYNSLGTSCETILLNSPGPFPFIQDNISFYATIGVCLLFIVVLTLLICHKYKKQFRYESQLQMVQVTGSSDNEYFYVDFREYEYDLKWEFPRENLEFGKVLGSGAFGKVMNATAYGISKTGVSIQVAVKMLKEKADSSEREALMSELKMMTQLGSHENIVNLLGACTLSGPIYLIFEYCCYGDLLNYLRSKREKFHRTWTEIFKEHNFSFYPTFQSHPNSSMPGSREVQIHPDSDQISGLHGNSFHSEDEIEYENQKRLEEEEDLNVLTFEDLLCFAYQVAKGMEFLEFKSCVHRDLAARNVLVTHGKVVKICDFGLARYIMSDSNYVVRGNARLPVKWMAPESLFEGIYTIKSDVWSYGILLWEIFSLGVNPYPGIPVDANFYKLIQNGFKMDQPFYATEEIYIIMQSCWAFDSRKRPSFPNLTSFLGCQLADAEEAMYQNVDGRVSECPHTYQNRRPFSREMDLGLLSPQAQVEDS
Conditions: at 1 µM.

For assay [16], the target named is Vascular endothelial growth factor receptor 3 (Homo sapiens) (UniProt P35916). Conditions: at 0.1 µM.
Sequence of Vascular endothelial growth factor receptor 3 (Homo sapiens) (P35916 whole entry): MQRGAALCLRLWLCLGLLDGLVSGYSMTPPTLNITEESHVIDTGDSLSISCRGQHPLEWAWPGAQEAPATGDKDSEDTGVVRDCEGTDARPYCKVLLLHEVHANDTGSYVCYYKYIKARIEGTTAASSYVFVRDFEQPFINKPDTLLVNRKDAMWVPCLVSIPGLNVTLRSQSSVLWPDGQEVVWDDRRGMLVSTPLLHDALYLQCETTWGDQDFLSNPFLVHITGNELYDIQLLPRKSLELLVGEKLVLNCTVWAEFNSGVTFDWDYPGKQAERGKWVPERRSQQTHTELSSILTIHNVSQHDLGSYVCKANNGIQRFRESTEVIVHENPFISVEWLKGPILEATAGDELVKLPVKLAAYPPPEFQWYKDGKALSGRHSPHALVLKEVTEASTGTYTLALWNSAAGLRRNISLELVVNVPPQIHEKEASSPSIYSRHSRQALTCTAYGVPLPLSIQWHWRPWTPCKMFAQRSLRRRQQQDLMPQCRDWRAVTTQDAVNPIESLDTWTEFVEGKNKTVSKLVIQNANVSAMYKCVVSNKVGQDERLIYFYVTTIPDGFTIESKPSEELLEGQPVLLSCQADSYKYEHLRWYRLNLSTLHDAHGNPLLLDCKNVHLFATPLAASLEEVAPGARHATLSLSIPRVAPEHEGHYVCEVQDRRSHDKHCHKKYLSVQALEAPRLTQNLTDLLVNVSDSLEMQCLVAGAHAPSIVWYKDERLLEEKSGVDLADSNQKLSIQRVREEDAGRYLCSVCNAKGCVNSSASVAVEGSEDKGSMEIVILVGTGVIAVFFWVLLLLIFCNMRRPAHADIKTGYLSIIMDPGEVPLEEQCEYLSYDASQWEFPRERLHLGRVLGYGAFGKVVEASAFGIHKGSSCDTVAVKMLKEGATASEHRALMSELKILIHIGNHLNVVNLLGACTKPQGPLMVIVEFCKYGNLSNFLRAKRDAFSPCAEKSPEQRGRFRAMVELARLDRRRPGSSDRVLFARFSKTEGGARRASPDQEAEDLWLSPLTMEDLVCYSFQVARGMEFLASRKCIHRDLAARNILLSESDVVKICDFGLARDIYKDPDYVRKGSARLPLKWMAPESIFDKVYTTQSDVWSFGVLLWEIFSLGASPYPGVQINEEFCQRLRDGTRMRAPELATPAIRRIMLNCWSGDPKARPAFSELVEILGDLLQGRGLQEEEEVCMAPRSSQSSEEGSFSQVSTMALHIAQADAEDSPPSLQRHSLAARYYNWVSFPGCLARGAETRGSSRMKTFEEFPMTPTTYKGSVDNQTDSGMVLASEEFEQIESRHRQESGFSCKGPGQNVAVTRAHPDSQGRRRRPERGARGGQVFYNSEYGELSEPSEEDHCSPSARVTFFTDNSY
Assay [17] shares this target. Conditions: at 1 µM.
The target of assay [18] is Macrophage colony-stimulating factor 1 receptor (Homo sapiens) (UniProt P07333). Particulars: at 0.1 µM.
Sequence of Macrophage colony-stimulating factor 1 receptor (Homo sapiens) (P07333 whole entry): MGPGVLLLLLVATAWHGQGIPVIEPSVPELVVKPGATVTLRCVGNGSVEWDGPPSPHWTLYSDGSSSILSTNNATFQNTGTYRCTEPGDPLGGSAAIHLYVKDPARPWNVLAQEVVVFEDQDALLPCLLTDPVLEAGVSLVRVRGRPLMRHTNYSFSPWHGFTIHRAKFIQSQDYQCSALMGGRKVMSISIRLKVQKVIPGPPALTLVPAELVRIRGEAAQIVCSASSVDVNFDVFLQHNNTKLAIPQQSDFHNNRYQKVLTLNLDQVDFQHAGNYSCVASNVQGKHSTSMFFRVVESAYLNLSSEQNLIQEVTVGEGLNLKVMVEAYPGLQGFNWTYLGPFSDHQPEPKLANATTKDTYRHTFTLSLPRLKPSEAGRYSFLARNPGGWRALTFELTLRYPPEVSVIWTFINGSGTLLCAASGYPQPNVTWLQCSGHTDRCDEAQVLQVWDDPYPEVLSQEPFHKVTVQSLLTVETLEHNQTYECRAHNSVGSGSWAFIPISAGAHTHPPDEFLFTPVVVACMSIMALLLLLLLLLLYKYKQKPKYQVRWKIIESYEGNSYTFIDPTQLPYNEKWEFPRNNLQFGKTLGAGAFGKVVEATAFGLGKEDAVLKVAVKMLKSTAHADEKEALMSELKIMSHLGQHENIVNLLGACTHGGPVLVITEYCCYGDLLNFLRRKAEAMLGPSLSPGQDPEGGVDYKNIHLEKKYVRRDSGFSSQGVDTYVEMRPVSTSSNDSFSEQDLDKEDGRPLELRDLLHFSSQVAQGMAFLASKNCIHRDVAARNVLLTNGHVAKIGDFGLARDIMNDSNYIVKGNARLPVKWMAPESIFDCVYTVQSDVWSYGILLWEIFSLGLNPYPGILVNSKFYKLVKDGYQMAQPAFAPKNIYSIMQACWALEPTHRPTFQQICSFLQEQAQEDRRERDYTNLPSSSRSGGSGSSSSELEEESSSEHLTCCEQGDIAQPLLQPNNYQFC
Assay [19] has the same target. Particulars: at 1 µM.
For assay [20], the target named is Tyrosine-protein kinase Fyn (Homo sapiens) (UniProt P06241). Conditions: at 0.1 µM.
Sequence of Tyrosine-protein kinase Fyn (Homo sapiens) (P06241 2-537 limits assumed): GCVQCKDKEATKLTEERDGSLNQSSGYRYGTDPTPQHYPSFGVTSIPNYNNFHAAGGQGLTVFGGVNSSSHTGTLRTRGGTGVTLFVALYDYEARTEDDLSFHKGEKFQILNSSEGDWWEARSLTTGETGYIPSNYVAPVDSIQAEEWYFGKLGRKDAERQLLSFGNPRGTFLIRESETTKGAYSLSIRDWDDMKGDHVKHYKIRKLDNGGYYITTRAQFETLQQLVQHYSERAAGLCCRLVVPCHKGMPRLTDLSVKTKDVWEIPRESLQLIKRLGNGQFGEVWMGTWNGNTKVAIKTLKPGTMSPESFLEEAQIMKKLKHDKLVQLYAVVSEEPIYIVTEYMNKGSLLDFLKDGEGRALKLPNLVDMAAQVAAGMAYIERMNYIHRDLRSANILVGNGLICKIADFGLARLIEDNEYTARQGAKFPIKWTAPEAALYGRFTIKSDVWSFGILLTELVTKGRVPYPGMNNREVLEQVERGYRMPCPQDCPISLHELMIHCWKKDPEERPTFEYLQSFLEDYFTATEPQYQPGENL

Molecules are shown by their SMILES.

Sequence of Serine/threonine-protein kinase Nek7 (Homo sapiens) (Q8TDX7 whole entry, looked up): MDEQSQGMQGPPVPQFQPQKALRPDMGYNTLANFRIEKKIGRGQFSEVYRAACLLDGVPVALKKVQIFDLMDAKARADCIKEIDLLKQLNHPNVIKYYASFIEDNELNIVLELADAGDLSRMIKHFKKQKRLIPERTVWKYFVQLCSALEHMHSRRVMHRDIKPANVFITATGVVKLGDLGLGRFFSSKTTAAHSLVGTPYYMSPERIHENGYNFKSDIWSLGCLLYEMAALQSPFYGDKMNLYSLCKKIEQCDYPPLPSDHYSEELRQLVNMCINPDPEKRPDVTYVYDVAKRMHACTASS

For `NS(=O)(=O)c1ccc(NC=C2C(=O)Nc3ccc4ncsc4c32)cc1`, the inhibition was determined as 65.4% in assay [1]; 3.02% in assay [2]; 6.96% in assay [3]; 5.94% in assay [4]; 8.12% in [5]; 1.57% in [6]. The inhibition is 7.78% in [7]; 7.6% in assay [8]; 13.9% in assay [9]; 9.07% in [10]; 32% in [11]; 4.42% in [12]. Moreover, the inhibition in assay [13] was 6.99%; in [14], 52.1%; in assay [15], 87.5%; in assay [16] it was 63.9%; in assay [17], 102%; in assay [18], 47.5%. Also, the inhibition was 85.5% in assay [19] and 5.49% in [20].

Turning to `Cc1ccc2c(-c3ccnc(Nc4cccc(C(F)(F)F)c4)n3)c(-c3ccccc3)nn2n1`, the inhibition in assay [1] turned out to be 6.22%; in assay [2], 3.11%; in assay [3], 2.67%; in assay [4] it was 6.28%; in assay [5] it was 3.74%; in [6], 6.41%. In addition, the inhibition in assay [7] worked out at 1.67%; in [8], 0.74%; in [9], 5.29%; in assay [10], 8.93%; in assay [11] it was 7.33%; in assay [12], 7.39%. For the same compound, the inhibition in [13] came out at 6.37%; in [14] it was 10.5%; in assay [15], 1.38%; in assay [16], 4.59%; in assay [17], 24.9%; in assay [18] it was 1.77%. Further, the inhibition came out at 23.1% in assay [19] and 15.6% in assay [20].
